From PubChem
D1 ag – agonists of human D1 dopamine receptor; P21728; HEK293 T-REx D1 cells, calcium flux, agonist mode; activation, % at 2 µM; actives 1% (n = 360,000); AID 504660
Target sequence (P21728 whole entry, looked up): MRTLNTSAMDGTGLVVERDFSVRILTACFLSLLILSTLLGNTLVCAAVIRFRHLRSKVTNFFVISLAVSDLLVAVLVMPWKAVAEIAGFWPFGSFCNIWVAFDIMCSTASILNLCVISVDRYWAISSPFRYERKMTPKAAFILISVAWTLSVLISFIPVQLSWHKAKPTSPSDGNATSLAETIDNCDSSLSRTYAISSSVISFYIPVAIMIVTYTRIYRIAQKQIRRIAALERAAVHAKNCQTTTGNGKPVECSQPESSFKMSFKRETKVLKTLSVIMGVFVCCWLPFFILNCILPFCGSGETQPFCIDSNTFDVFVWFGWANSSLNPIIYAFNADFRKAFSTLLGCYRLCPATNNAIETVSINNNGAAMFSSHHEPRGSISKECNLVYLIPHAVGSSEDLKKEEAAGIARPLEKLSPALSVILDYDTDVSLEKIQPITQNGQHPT
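Tetracycline-induced HEK293 TREx D1 cells, force-coupled to calcium signalling, were dye-loaded with a no-wash calcium kit. Compound was pin-added after a 10 s baseline. Fluorescence was read kinetically at 1 cycle/s for 180 s, with calcium rises flagged as agonism.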
D1 antag – blocks dopamine activation of the human D1 receptor; actives 3.2% (n = 360,000); activity change, negative = inhibition, % at 10 µM; HEK293 TREx D1 cells, calcium flux, dopamine EC80; hits give low values; in the data active = activity change below about -30%
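Tetracycline-induced HEK293 Trex D1 cells, force-coupled to calcium, dye-loaded; compounds added and read 180 s, then EC80 dopamine added and calcium flux tracked kinetically another 180 s.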
TRHR ag – TRH receptor (human) agonism; activation, % at 2 µM; TRHR cells, calcium flux fluo-8, FDSS agonist mode; actives 0.18% (n = 360,000); AID 493084; P34981
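Read-out: compound-evoked intracellular calcium rise in TRHR cells, fluo-8 dye, kinetic FDSS fluorescence at 1 s/cycle following a 10-cycle baseline. Cells cultured overnight before dye loading (30 min–1.5 h, RT).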
D1 potentiator – human D1 dopamine receptor positive modulation; potentiation, % at 10 µM; AID 504651; P21728; actives 0.036% (n = 360,000); HEK293 TREx D1 cells, calcium flux, dopamine EC20 potentiation; in the data active = potentiation above about 30%
TRHR PAM – allosteric enhancers of human TRH receptor | TRHR cells, fluo-8 calcium fluorescence, EC20 TRH enhancement | enhancement, % at 2 µM | actives 0.66% (n = 360,000) | AID 493056; in the data active = enhancement above about 30%
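TRHR-expressing cells loaded with fluo-8 calcium dye were read kinetically (ex 480/em 530) during compound addition, then stimulated with an EC20 of TRH (10 nM final). Enhancement of the Gq-mediated intracellular calcium response was scored.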
Hits are given with their value; 0 = inactive; - = no result given. Only some compounds are listed: those with a hit (about 4.7% of all), similar ones and a draw of the others. Cut-off read from the data, not from the text of the source, unless noted: active = activation above about 30%; inactive = the rest.

SMILES | D1 ag | D1 antag | TRHR ag | D1 potentiator | TRHR PAM
COc1ccccc1/C=C/CN1CCC(n2nccc2NC(=O)CCc2ccccc2)CC1 | 31.1 | 0 | 0 | 0 | 0
CC1CCCCC1NC(=O)c1nn(C)c(=O)c2ccccc12 (stereo not drawn) | 0 | -31.9 | 0 | 0 | 0
CCOc1ccccc1C(=O)NC1CCN(Cc2ccccc2)CC1 | 0 | -31 | 0 | 0 | 0
COc1cc(/C=C(\C#N)C(=O)Nc2ccc3c(c2)OCCO3)ccc1O | 41 | 0 | 0 | 0 | 0
O=C(O)C1CCN(c2ccc(S(=O)(=O)N3CCOCC3)cc2[N+](=O)[O-])CC1 | 0 | 0 | 0 | 0 | 0
Cc1ccc(CNC(=O)c2cccc(-n3cnnn3)c2)cc1 | 0 | 0 | 0 | 0 | 30
Cc1ccccc1-n1c(Cn2c(=O)sc3ccccc32)nnc1SCC(=O)N1CCOCC1 | 0 | -37.8 | 0 | - | 0
Cc1ccc(NC(=O)CN2CCC(C(=O)c3ccc4c(c3)OCCO4)CC2)cc1 | 0 | 0 | 0 | 0 | 0
CC1=Nc2cc(C(=O)NC3CCCC3)ccc2Sc2ccc(Cl)cc21 | 0 | 0 | 0 | 0 | 0
CCCSc1n[nH]c(NC(C)=O)n1 | 0 | 0 | 0 | 0 | 0
Clc1ccc2[nH]c3c(c2c1)CNCC3 | 0 | -48 | 0 | 0 | 38
CCOc1ccccc1NC(=O)COC(=O)CNS(=O)(=O)c1ccc(C)cc1 | 0 | 0 | 0 | 0 | 0
O=S(=O)(c1ccc2c(c1)OCCO2)N1CCN(S(=O)(=O)c2ccc(Br)cc2F)CC1 | 0 | 0 | 0 | 0 | 0
COc1ccc(OCCOc2ccc(N(C)S(=O)(=O)c3ccccc3)cc2)cc1 | 42.4 | 0 | 0 | 0 | 0
O=C(NCCc1ccccc1Cl)c1ccc(Cn2c(=O)c3cccn3c3cccnc32)cc1 | 0 | 0 | 0 | 0 | 0
COc1ccc(-c2ccc3c(N)c(C(=O)Nc4cccc(C)c4)sc3n2)cc1 | 0 | 0 | 0 | 0 | 0
CC(=O)Nc1cccc(NC(=O)c2cccc3cccnc23)c1 | 0 | 0 | 0 | 0 | 0
COc1cc(/C=C2\SC(=S)N(NS(=O)(=O)c3ccccc3)C2=O)ccc1O | 44 | 0 | 0 | 0 | 0
O=S(=O)(c1ccc2ccccc2c1)n1nc(-c2ccco2)nc1NCc1cccc(Cl)c1 | 0 | -42 | 0 | 0 | 0
CCCCN(C)S(=O)(=O)c1ccc(C(=O)N(CCN(C)C)c2nc3ccc(C)cc3s2)cc1 | 0 | -38.9 | 0 | 0 | 0
Cc1cc(-n2c(C)nc3ccccc3c2=O)ccc1NC(=O)c1ccc(C)c([N+](=O)[O-])c1 | 0 | - | 0 | 0 | 0
CCCCOC(=O)c1ccc(NC(=O)CC2NCCNC2=O)cc1 (stereo not drawn) | 0 | 0 | 0 | 0 | 0
O=C(Cn1ncc(Cl)c(Cl)c1=O)NC1CCCCC1 | 0 | -37 | 0 | 0 | 0
COc1ccc(OC)c(C(O)c2coc3ccc(O)c(CN4CCOCC4)c23)c1 (stereo not drawn) | 0 | -30.2 | 0 | 0 | 0
Cc1nnc2n(c1=O)C(CS(=O)(=O)c1ccc3ccccc3c1)CS2 (stereo not drawn) | 0 | 0 | 0 | 0 | 33
SMILES | D1 ag | D1 antag | TRHR ag | D1 potentiator | TRHR PAM
CC(C)N(C)Cc1cn(C)nc1-c1ccc(Oc2ccccc2)cc1 | 0 | 0 | 0 | 0 | 36
COCCN(Cc1cc2cc(C)c(C)cc2nc1Cl)C(=O)Nc1ccccc1 | 0 | 0 | 0 | 0 | 0
COc1ccc(CCC(=O)Nc2cccc(S(=O)(=O)N3CCCCCC3)c2)cc1OC | 0 | -31 | 0 | 0 | 0
NC(=O)c1ccsc1NC(=O)COC(=O)Cc1c[nH]c2ccccc12 | 0 | -34 | 0 | 0 | 0
Cc1cccc2sc(N(CCCN(C)C)C(=O)CN3C(=O)c4ccccc4C3=O)nc12 | 33 | 0 | 0 | 0 | 0
COc1ccccc1NC(=O)CN1CCN(C(=O)C2CCCO2)CC1 (stereo not drawn) | 0 | 0 | 0 | 0 | 32
Cc1ccc(C(=O)COC(=O)CNC(=O)C(c2ccccc2)c2ccccc2)cc1[N+](=O)[O-] | 0 | 0 | 0 | 0 | 0
Cc1ccc(-c2cc3ncc4c(n3n2)-c2ccccc2OC4)cc1 | 0 | 0 | 0 | 0 | 0
Cc1ccc(NC(=O)C2CCN(C(=O)c3ccccc3C)CC2)cc1 | 0 | -44 | 0 | 0 | 0
O=C(NC(=S)N1CCN(C/C=C/c2ccccc2)CC1)c1ccc(F)cc1 | 0 | 0 | 0 | 0 | 0
COc1cc(NC(=O)COc2c(C)cc(C)cc2[N+](=O)[O-])c(OC)cc1Cl | 0 | 0 | 0 | 0 | 0
CCCOc1ccc(C(=O)Nc2nonc2-c2ccc(OCC)cc2)cc1 | 0 | 0 | 0 | 0 | 0
O=C(c1cccc(C(F)(F)F)c1)N1CCCC1 | 0 | 0 | 0 | 0 | 0
Cc1c(C(=O)Nc2ccc(F)cc2F)oc2ccc3c(c12)C(=O)CC(C)(C)O3 | 0 | 0 | 0 | 0 | 0
CCC(CC)C(=O)Nc1c2c(nn1-c1ccc(OC)cc1)CS(=O)(=O)C2 | 0 | 0 | 0 | 0 | 0
COc1ccccc1N1CCN(C(=O)CCn2cnc3onc(-c4ccc(F)cc4)c3c2=O)CC1 | 0 | 0 | 0 | 0 | 0
COc1cccc(C(=O)NC(C)CCc2ccccc2)c1 (stereo not drawn) | 0 | 0 | 0 | 0 | 33
O=C(CCCN1C(=O)C(c2ccccc2)Oc2cccnc21)Nc1cccc(F)c1 (stereo not drawn) | 0 | -44.1 | 0 | 0 | 0
O=C(Oc1ccc(-c2nnco2)cc1)c1ccc(Br)o1 | 0 | 0 | 0 | 0 | 0
CNS(=O)(=O)c1cccc(C(=O)OCC(=O)c2cc(C)n(-c3ccc4c(c3)OCO4)c2C)c1 | 0 | -39 | 0 | 0 | 0
Cc1nc2ccccc2n1-c1ccccc1 | 0 | 0 | 0 | 0 | 0
NC(=O)NC(=O)C(c1ccccc1)N1CCN(S(=O)(=O)Cc2ccccc2)CC1 (stereo not drawn) | 0 | -31 | 0 | - | 0
CCC1(c2ccc(F)cc2)NC(=O)N(CC(=O)Nc2cccnc2Cl)C1=O (stereo not drawn) | 42.9 | 0 | 0 | 0 | 0
Cc1ccc(NC(=O)CN2CCOCC2)cc1C | 0 | -39.6 | 0 | 0 | 0
CCc1nn(CC(=O)NCCN(CC(C)C)CC(C)C)c(=O)c2cc3sc(C)cc3n12 | 0 | 0 | 0 | 0 | 54.7
O=C(C1=C(O)C(=O)N(CC2CCCO2)C1c1cccnc1)c1ccco1 (stereo not drawn) | 0 | -30 | 0 | 0 | 0
Cc1ccc(Nc2ncnc3onc(C)c23)cc1Cl | 0 | 0 | 0 | 0 | 0
Clc1ccc(-c2noc3ncnc(NCCc4ccccc4)c23)cc1 | 0 | 0 | 0 | 0 | 0
Cc1cccc(C(c2sc3nc(-c4ccco4)nn3c2O)N2CCOCC2)c1 (stereo not drawn) | 0 | - | 0 | 0 | 0
